# From PubChem BioAssay (Tox21)
# Where “and” joins values, the source holds several entries; their conditions need not be identical. Equal entries are not always repeated. Inconclusive results are not listed. A call without a number means that no potency is given here. More than one record can exist for a structure, and the calls need not agree. Calls of active or inactive are those of the source. The call rests on the fitted dose curve; in most records, active means well fitted curve in the direction sought with a large enough effect in the repeat runs; inconclusive means weak or mixed curves; inactive means no such curve, though single readings can be large; an effect the other way counts as inactive or inconclusive.
# Columns and labels:
# [1] = A CellTox Green Cytotoxicity Assay to monitor cytotoxicity in HEK293 cells - 40 hour (AID 1224871); further: nearly all actives have a fitted effect of over 45% in size; further: potency means the concentration at half of the fitted maximal effect
# How it was run: (§1)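 Each value comes from one timepoint of a single continuous run in which HEK293 cells with CellTox Green were exposed to compound for up to 40 h at 37 C, dye fluorescence rising with cell death.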
# [2] = qHTS RealTime-Glo MT Cell Viability Assay in HEK293 cells - 16 hour (AID 1224872); further: nearly all actives have a fitted effect of over 50% in size; further: potency means the concentration at half of the fitted maximal effect
# How it was run: (§2)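 HEK293 cells seeded with NanoLuc/prosubstrate reagent, rested 5 h at 37 C, then dosed and kept at 37 C up to 40 h. Nonlytic real-time luminescence from viable cells read at 0, 8, 16, 24, 32 and 40 h.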
# [3] = qHTS RealTime-Glo MT Cell Viability Assay in HepG2 cells - 8 hour (AID 1224873); further: nearly all actives have a fitted effect of over 55% in size
# How it was run: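 Real-time viability: cells seeded at 600 per well together with NanoLuc and cell-permeant prosubstrate, compounds added after 5 h incubation. Luminescence tracked at 0, 8, 16, 24, 32 and 40 h of exposure.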
# [4] = qHTS RealTime-Glo MT Cell Viability Assay in HEK293 cells - 40 hour (AID 1224874); conditions: RealTime-Glo luminescence; max response: stronger effect = lower value; further: nearly all actives have a fitted effect of over 50% in size; further: potency means the concentration at half of the fitted maximal effect
# How it was run: (§3)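 qHTS format; HEK293 cells with NanoLuc/prosubstrate reagent, 37 C/5% CO2 for 5 h pre-dosing; compounds 23 nL in DMSO; luminescence at each time point reflects viable cells.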
# [5] = A CellTox Green Cytotoxicity Assay to monitor cytotoxicity in HEK293 cells - 24 hour (AID 1224875); further: nearly all actives have a fitted effect of over 45% in size; further: potency means the concentration at half of the fitted maximal effect
# How it was run: as §1
# [6] = A CellTox Green Cytotoxicity Assay to monitor cytotoxicity in HepG2 cells - 16 hour (AID 1224876); further: nearly all actives have a fitted effect of over 45% in size; further: potency means the concentration at half of the fitted maximal effect
# How it was run: (§4)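 Continuous culture of HepG2 cells with a membrane-impermeant DNA dye; rising fluorescence marks dead cells. Compound exposure lasted up to 40 h at 37 C, with reads every 8 h from 0 h.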
# [7] = qHTS RealTime-Glo MT Cell Viability Assay in HepG2 cells - 32 hour (AID 1224877); further: nearly all actives have a fitted effect of over 55% in size; further: potency means the concentration at half of the fitted maximal effect
# How it was run: (§5)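 HepG2 cells (600/well) were dispensed with RealTime-Glo reagents, incubated 5 h at 37 °C, then treated with compounds in DMSO for up to 40 h. Nonlytic NanoLuc luminescence reflecting viable cells was read at each stated time point.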
# [8] = A CellTox Green Cytotoxicity Assay to monitor cytotoxicity in HepG2 cells - 24 hour (AID 1224878); further: nearly all actives have a fitted effect of over 45% in size; further: potency means the concentration at half of the fitted maximal effect
# How it was run: as §4
# [9] = A CellTox Green Cytotoxicity Assay to monitor cytotoxicity in HepG2 cells - 40 hour (AID 1224879); further: nearly all actives have a fitted effect of over 40% in size; further: potency means the concentration at half of the fitted maximal effect
# How it was run: as §4
# [10] = qHTS RealTime-Glo MT Cell Viability Assay in HEK293 cells - 0 hour (AID 1224880)
# How it was run: as §3
# [11] = A CellTox Green Cytotoxicity Assay to monitor cytotoxicity in HepG2 cells - 0 hour (AID 1224882); further: nearly all actives have a fitted effect of over 35% in size
# How it was run: as §4
# [12] = A CellTox Green Cytotoxicity Assay to monitor cytotoxicity in HepG2 cells - 32 hour (AID 1224883); further: nearly all actives have a fitted effect of over 50% in size; further: potency means the concentration at half of the fitted maximal effect
# How it was run: as §4
# [13] = A CellTox Green Cytotoxicity Assay to monitor cytotoxicity in HEK293 cells - 8 hour (AID 1224884); further: nearly all actives have a fitted effect of over 35% in size; further: potency means the concentration at half of the fitted maximal effect
# How it was run: as §1
# [14] = qHTS RealTime-Glo MT Cell Viability Assay in HepG2 cells - 16 hour (AID 1224885); further: nearly all actives have a fitted effect of over 50% in size
# How it was run: as §5
# [15] = qHTS RealTime-Glo MT Cell Viability Assay in HEK293 cells - 24 hour (AID 1224886); further: nearly all actives have a fitted effect of over 50% in size; further: potency means the concentration at half of the fitted maximal effect
# How it was run: as §2
# [16] = qHTS RealTime-Glo MT Cell Viability Assay in HEK293 cells - 8 hour (AID 1224887); further: nearly all actives have a fitted effect of over 50% in size; further: potency means the concentration at half of the fitted maximal effect
# How it was run: as §3
# [17] = A CellTox Green Cytotoxicity Assay to monitor cytotoxicity in HEK293 cells - 16 hour (AID 1224888); further: nearly all actives have a fitted effect of over 35% in size
# How it was run: as §1
# [18] = qHTS RealTime-Glo MT Cell Viability Assay in HepG2 cells - 0 hour (AID 1224889); further: nearly all actives have a fitted effect of over 50% in size
# How it was run: as §5
# [19] = A CellTox Green Cytotoxicity Assay to monitor cytotoxicity in HepG2 cells - 8 hour (AID 1224890); further: nearly all actives have a fitted effect of over 45% in size; further: potency means the concentration at half of the fitted maximal effect
# How it was run: as §4
# [20] = A CellTox Green Cytotoxicity Assay to monitor cytotoxicity in HEK293 cells - 32 hour (AID 1224881); further: nearly all actives have a fitted effect of over 40% in size; further: potency means the concentration at half of the fitted maximal effect
# How it was run: as §1
smiles,measurement,setting,value
CC/C(=C(/CC)c1ccc(O)cc1)c1ccc(O)cc1,Potency,[1],inactive
same,Potency,[2],15.4 µM (active) and 30.9 µM (active)
same,Potency,[3],inactive
same,Potency,[4],12.2 µM (active) and 27.5 µM (active) and 19 µM (active)
same,Potency,[5],inactive
same,Potency,[6],inactive
same,Potency,[7],inactive
same,Potency,[8],inactive
same,Potency,[9],inactive
same,Potency,[10],inactive
same,Potency,[11],inactive
same,Potency,[12],inactive
same,Potency,[13],inactive
same,Potency,[14],inactive
same,Potency,[15],12.2 µM (active) and 27.5 µM (active)
same,Potency,[16],15.4 µM (active)
same,Potency,[17],inactive
same,Potency,[18],inactive
same,Potency,[19],inactive
Cc1ccc(S(=O)(=O)O)cc1C,Potency,[1],inactive
same,Potency,[2],inactive
same,Potency,[3],inactive
same,max response,[4],-0.252% (inactive) and 9.18% (inactive)
same,Potency,[5],inactive
same,Potency,[6],inactive
same,Potency,[7],inactive
same,Potency,[8],inactive
same,Potency,[9],inactive
same,Potency,[10],inactive
same,Potency,[11],inactive
same,Potency,[12],inactive
same,Potency,[13],inactive
same,Potency,[14],inactive
same,Potency,[15],inactive
same,Potency,[16],inactive
same,Potency,[17],inactive
same,Potency,[18],inactive
same,Potency,[19],inactive
COC(=O)CC(=O)OC,Potency,[1],inactive
same,Potency,[2],inactive
same,Potency,[3],inactive
same,max response,[4],2.65% (inactive) and 1% (inactive)
same,Potency,[6],inactive
same,Potency,[7],inactive
same,Potency,[8],inactive
same,Potency,[9],inactive
same,Potency,[10],inactive
same,Potency,[20],inactive
same,Potency,[11],inactive
same,Potency,[12],inactive
same,Potency,[13],inactive
same,Potency,[14],inactive
same,Potency,[15],inactive
same,Potency,[16],inactive
same,Potency,[17],inactive
same,Potency,[18],inactive
same,Potency,[19],inactive
CCCCCCC(C)O (configuration not stated),Potency,[1],inactive
same,Potency,[2],inactive
same,Potency,[3],inactive
same,max response,[4],1.85% (inactive) and 4.03% (inactive)
same,Potency,[5],inactive
same,Potency,[6],inactive
same,Potency,[7],inactive
same,Potency,[8],inactive
same,Potency,[9],inactive
same,Potency,[10],inactive
same,Potency,[20],inactive
same,Potency,[11],inactive
same,Potency,[12],inactive
same,Potency,[13],inactive
same,Potency,[14],inactive
same,Potency,[15],inactive
same,Potency,[16],inactive
same,Potency,[17],inactive
same,Potency,[18],inactive
same,Potency,[19],inactive
Cc1ccc(C(C)(C)C)c(O)c1,Potency,[1],23.8 µM (active) and 24.5 µM (active)
same,Potency,[2],inactive
same,Potency,[3],inactive
same,max response,[4],-23.8% (inactive) and -20.7% (inactive)
same,Potency,[5],23.8 µM (active) and 24.5 µM (active)
same,Potency,[6],38.9 µM (active)
same,Potency,[7],inactive
same,Potency,[8],38.9 µM (active)
same,Potency,[9],34.7 µM (active)
same,Potency,[10],inactive
same,Potency,[20],23.8 µM (active) and 21.9 µM (active)
same,Potency,[11],inactive
same,Potency,[12],38.9 µM (active)
same,Potency,[13],18.9 µM (active) and inactive
same,Potency,[14],inactive
same,Potency,[15],inactive
same,Potency,[16],inactive
same,Potency,[18],inactive
same,Potency,[19],inactive and 43.6 µM (active)
c1ccc2c(c1)[nH]c1ccccc12,Potency,[1],inactive
same,Potency,[2],inactive
same,Potency,[3],inactive
same,max response,[4],-8.89% (inactive)
same,Potency,[5],inactive
same,Potency,[6],inactive
same,Potency,[7],inactive
same,Potency,[8],inactive
same,Potency,[10],inactive
same,Potency,[20],inactive
same,Potency,[11],inactive
same,Potency,[12],inactive
same,Potency,[13],inactive
same,Potency,[14],inactive
same,Potency,[15],inactive
same,Potency,[16],inactive
same,Potency,[17],inactive
same,Potency,[18],inactive
same,Potency,[19],inactive
C=CCOC(=O)C(=C)C,Potency,[1],inactive
same,Potency,[2],inactive
same,Potency,[3],inactive
same,max response,[4],2.76% (inactive) and 2.11% (inactive)
same,Potency,[5],inactive
same,Potency,[6],inactive
same,Potency,[7],inactive
same,Potency,[8],inactive
same,Potency,[9],inactive
same,Potency,[10],inactive
same,Potency,[11],inactive
same,Potency,[12],inactive
same,Potency,[13],inactive
same,Potency,[14],inactive
same,Potency,[15],inactive
same,Potency,[16],inactive
same,Potency,[17],inactive
same,Potency,[18],inactive
same,Potency,[19],inactive
CCCCCCCCCCCCO,Potency,[1],4.84 µM (active)
same,Potency,[2],inactive
same,Potency,[3],inactive
same,max response,[4],-4.3% (inactive) and -1.21% (inactive)
same,Potency,[5],inactive
same,Potency,[6],inactive
same,Potency,[7],inactive
same,Potency,[8],inactive
same,Potency,[9],inactive
same,Potency,[10],inactive
same,Potency,[11],inactive
same,Potency,[12],inactive
same,Potency,[13],inactive
same,Potency,[14],inactive
same,Potency,[15],inactive
same,Potency,[16],inactive
same,Potency,[17],inactive
same,Potency,[18],inactive
same,Potency,[19],inactive
CCO[Si](CCCNC(N)=O)(OCC)OCC,Potency,[1],inactive
same,Potency,[2],inactive
same,Potency,[3],inactive
same,max response,[4],-7.6% (inactive) and 2.5% (inactive)
same,Potency,[6],inactive
same,Potency,[7],inactive
same,Potency,[8],inactive
same,Potency,[9],inactive
same,Potency,[10],inactive
same,Potency,[20],inactive
same,Potency,[11],inactive
same,Potency,[12],inactive
same,Potency,[13],inactive
same,Potency,[14],inactive
same,Potency,[15],inactive
same,Potency,[16],inactive
same,Potency,[17],inactive
same,Potency,[18],inactive
same,Potency,[19],inactive
[Na+],Potency,[1],inactive
same,Potency,[2],inactive
same,Potency,[3],inactive
same,max response,[4],3.11% (inactive) and 3.69% (inactive)
same,Potency,[5],inactive
same,Potency,[6],inactive
same,Potency,[7],inactive and 49 µM (active)
same,Potency,[8],inactive
same,Potency,[9],inactive
same,Potency,[10],inactive
same,Potency,[20],inactive
same,Potency,[19],inactive
C[N+](C)(C)CCO,Potency,[1],inactive
same,Potency,[2],inactive
same,Potency,[3],inactive
same,max response,[4],15.9% (inactive) and 6.06% (inactive)
same,Potency,[6],inactive
same,Potency,[7],inactive
same,Potency,[8],inactive
same,Potency,[9],inactive
same,Potency,[10],inactive
same,Potency,[20],inactive
same,Potency,[11],inactive
same,Potency,[12],inactive
same,Potency,[13],inactive
same,Potency,[14],inactive
same,Potency,[15],inactive
same,Potency,[16],inactive
same,Potency,[17],inactive
same,Potency,[18],inactive
same,Potency,[19],inactive
COC(=O)c1ccc(C)cc1,Potency,[1],inactive
same,Potency,[2],inactive
same,Potency,[3],inactive
same,max response,[4],1.02% (inactive) and 6.36% (inactive)
same,Potency,[6],inactive
same,Potency,[7],inactive
same,Potency,[8],inactive
same,Potency,[9],inactive
same,Potency,[10],inactive
same,Potency,[20],inactive
same,Potency,[11],inactive
same,Potency,[12],inactive
same,Potency,[13],inactive
same,Potency,[14],inactive
same,Potency,[15],inactive
same,Potency,[16],inactive
same,Potency,[17],inactive
same,Potency,[18],inactive
same,Potency,[19],inactive
Cc1ccc(C(C)(C)C)cc1,Potency,[1],inactive
same,Potency,[2],inactive
same,Potency,[3],inactive
same,max response,[4],0.538% (inactive)
same,Potency,[5],inactive
same,Potency,[6],inactive
same,Potency,[7],inactive
same,Potency,[8],inactive
same,Potency,[9],inactive
same,Potency,[10],inactive
same,Potency,[20],inactive
same,Potency,[11],inactive
same,Potency,[12],inactive
same,Potency,[13],inactive
same,Potency,[14],inactive
same,Potency,[15],inactive
same,Potency,[16],inactive
same,Potency,[17],inactive
same,Potency,[18],inactive
same,Potency,[19],inactive
